In the library only some 1.7% were active in any assay of this set; here they are far more common.
Vif imaging: blocks HIV Vif function; HEK293T cells, Vif self-association by quenched fluorescence, imaging, 24 h; inhibition, % at 7.49 µM; actives 0.35% (n = 340,000); in the data active = inhibition above about 50%, passing the limit was not always enough; inconclusive = no clear call, values can overlap the other calls; inactive = below about 31%
FGF22 binding: shifts melting point of recombinant human FGF22; AID 651658; actives 1.5% (n = 340,000); activity (Tm shift, normalised), % at 9.99 µM; Q9HCT0; recombinant FGF22 thermal shift, SYPRO orange fluorescence; percent of sucrose octasulfate shift, DMSO zero;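 active = mean Tm shift, scaled 0 neutral to 100 positive control, at about 1.3% or above, every replicate too, limit read from the data; inconclusive = no clear call, values can overlap the other calls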
Target sequence (Q9HCT0 whole entry, looked up): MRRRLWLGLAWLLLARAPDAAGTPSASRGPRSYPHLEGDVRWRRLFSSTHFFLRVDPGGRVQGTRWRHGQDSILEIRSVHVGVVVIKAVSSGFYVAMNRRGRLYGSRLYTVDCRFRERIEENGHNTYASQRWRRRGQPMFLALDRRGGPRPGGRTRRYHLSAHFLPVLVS
F508del corr: correctors of CFTR F508del function in bronchial epithelial cells | CFBE cells, YFP halide quenching; stimulated with forskolin plus potentiator P3; % fluorescence drop versus neutral controls | activity (quench increase), % at 7.58 µM | AID 720511 | actives 0.36% (n = 350,000);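 active = mean added fluorescence quench of at least 8% versus neutral control, with both replicates also reaching 8%; inconclusive = only one of the mean or replicate conditions met; inactive = mean below 8% and not both replicates reaching 8%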;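 also: cells transiently co-express mutant CFTR-F508del with the halide-sensitive YFP; corrector assay measuring rescue of mutant channel to the surface after 24 h compound exposure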
Large screens that a line does not name were inactive.

C[C@@H]1CN([C@H](C)CO)C(=O)c2cccc(NS(=O)(=O)c3cccs3)c2O[C@H]1CN(C)Cc1ccc(Cl)c(Cl)c1	none (no result: Vif imaging)
Cc1ccc(/C=N/Nc2cn[nH]c(=O)n2)o1	none
COc1cc(N2C(=O)c3ccccc3C2=O)c(Cl)cc1C(=O)OCC(=O)N(C)C	FGF22 binding 43
COC(=O)N(C)C[C@@H]1OCc2ccccc2-c2c(n(C)c3ccccc23)C(=O)N([C@H](C)CO)C[C@H]1C	none (no result: Vif imaging)
CCCNC(=O)C[C@H]1CC[C@@H]2[C@H](COC[C@@H](O)CN2C(=O)Nc2ccc3c(c2)OCO3)O1	none (no result: Vif imaging)
C=CCC[C@H](Cc1ccc(F)cc1)C(=O)OC[C@@H](NC(=O)[C@@H](CC=C)CC(=O)N[C@@H](CO)Cc1ccccc1)C(C)(C)C	FGF22 binding 6.2
O=C(N/N=C/c1cccs1)c1cc(-c2cccc3ccccc23)n[nH]1	FGF22 binding 43.7
NC(N)=N/N=C/c1cccc([N+](=O)[O-])c1O	FGF22 binding 43.4
CCC(=O)N1CC2(CN(Cc3ccc(Cl)cc3)C2)c2c(n(C)c3cc(OC)ccc23)[C@H]1CO	none (no result: Vif imaging)
CCC(C)/C(C)=N/NC(=O)c1cn(-c2ccccc2)nc1-c1ccccc1 (stereo not drawn)	none (no result: FGF22 binding, F508del corr)
Cc1cc(C(=O)CN2C(=O)NC3(CCC(C)CC3)C2=O)c(C)n1C (stereo not drawn)	FGF22 binding 43
CC(C)CC#Cc1cnc2c(c1)C(=O)N([C@H](C)CO)C[C@H](C)[C@H](CN(C)C(=O)C1CCOCC1)O2	none (no result: Vif imaging)
O=C(Cn1cnc2ccccc21)N/N=C/c1ccccc1	FGF22 binding 43.5
CCOC(=O)[C@]12CCC=C1N(Cc1ccccc1)C(=O)[C@H](CC(=O)NCc1ccc(C)o1)C2	none (no result: Vif imaging)
Cc1ccc(CNS(=O)(=O)c2ccccc2[N+](=O)[O-])cc1	FGF22 binding 43.5
COc1ccccc1CNC(=O)C[C@H]1CC[C@H]2[C@@H](COC[C@H](O)CN2C(=O)Nc2ccc(Cl)cc2)O1	none (no result: Vif imaging)
COc1ccc2c3c(n(C)c2c1)[C@H](CO)N(Cc1nccs1)CC31CCN(C(C)=O)CC1	none (no result: Vif imaging)
CCc1cc(C(=O)OC)c(NC(=O)CCC(=O)O)s1	none (no result: FGF22 binding, F508del corr)
C[C@@H]1CN([C@H](C)CO)S(=O)(=O)c2ccc(C#CC3CC3)cc2O[C@H]1CN(C)Cc1ccccn1	F508del corr 17 (no result: Vif imaging)
CCN(C(=O)COC(=O)c1cc(-c2ccccc2)nc2ccc(Br)cc12)C1CCS(=O)(=O)C1 (stereo not drawn)	none
Nc1ccccc1O	none (no result: FGF22 binding, F508del corr)
CSc1cccc(CN2CCN(Cc3ccccc3)C(CCO)C2)c1 (stereo not drawn)	none (no result: Vif imaging)
O=C(CNC(=O)c1ccc(S(=O)(=O)N2CCCC2)cc1)N/N=C/c1ccccc1	none (no result: FGF22 binding, F508del corr)
CCOC(=O)CC(=O)CSc1ncnc2c1oc1ccccc12	Vif imaging 56.5 (no result: FGF22 binding, F508del corr)
C=CCNC(=O)CCc1nnc(C2(c3ccc(Cl)cc3)CCC2)o1	none
C[C@H]1CCCCO[C@H](CN(C)C)[C@@H](C)CN([C@@H](C)CO)C(=O)c2cc(NS(=O)(=O)c3ccccc3)ccc2O1	none (no result: Vif imaging)
O=C(Nc1nc(-c2ccccc2)cs1)c1cccnc1	none (no result: FGF22 binding, F508del corr)
COc1ccc(-c2nc3ccccc3s2)cc1	none (no result: F508del corr)
COc1ccc(/C=N/NC(=O)c2cccc([N+](=O)[O-])c2)cc1OC(=O)c1ccccc1	none (no result: FGF22 binding, F508del corr)
COc1ccc(OC)c(C2C3CN(C(C)C)CC=C3C(C#N)=C(N)C2(C#N)C#N)c1 (stereo not drawn)	Vif imaging 95 (no result: FGF22 binding, F508del corr)
COc1ccc(CN2CCN(Cc3cccc(OC)c3)C(CCO)C2)cc1 (stereo not drawn)	none
O=C(OCC(=O)N1CCN(Cc2ccccc2)CC1)c1ccc(Cl)cc1	FGF22 binding 43.6
CCNC(=O)COc1ccc(/C=N/NC(=O)c2cccnc2)cc1OC	none
COC(=O)c1ccc(/C=C(\C#N)c2nc3ccccc3s2)cc1	none (no result: FGF22 binding, F508del corr)
O=C1N=C(N2CCCC2C(=O)O)S/C1=C\c1ccco1 (stereo not drawn)	FGF22 binding 42.9 (no result: F508del corr)
O=C(NCC1CC1)[C@H]1[C@H](CO)[C@H]2Cn3c(ccc(C4=CCCCC4)c3=O)[C@@H]1N2	none (no result: Vif imaging, FGF22 binding)
OC(CN1CCCCC1)c1ccc(Br)cc1 (stereo not drawn)	FGF22 binding 43.7
CCN(CC)c1ccc(/C=N/NC(=O)c2ccccn2)cc1	none
Cc1c(CCOC(=O)c2ccc(N3CCOCC3)c([N+](=O)[O-])c2)sc[n+]1CC#N	none
O=C(CCc1c[nH]c2ccccc12)Nc1ccc(Nc2ccncc2)cc1	none (no result: Vif imaging)
Cc1cccc(C(=O)NNC(=O)c2ccco2)c1	FGF22 binding 43
C/C=C/c1ccccc1[C@@H]1[C@@H](C#N)N(C(C)=O)[C@H]1CO	none (no result: Vif imaging, FGF22 binding)
COc1ccc(C(=O)CSc2n[nH]c(=O)[nH]c2=O)cc1	FGF22 binding 43
Cc1cc(C2=NNC(=NC3CC3)SC2)c(C)n1Cc1ccco1	none (no result: F508del corr)
COc1cc(NC(=S)N2CCCC(CO)C2)c(OC)cc1Cl (stereo not drawn)	FGF22 binding 44
O=C(C[C@@H]1CC[C@H]2[C@@H](COC[C@H](O)CN2Cc2ccc3c(c2)OCO3)O1)Nc1ccc(-c2ccccc2)cc1	F508del corr 9.6 (no result: Vif imaging)
C[C@H](O)C#Cc1cnc2c(c1)C(=O)N([C@H](C)CO)C[C@@H](C)[C@@H](CN(C)C(=O)Nc1ccc(F)cc1)O2	none (no result: Vif imaging)
O=C(Cc1cccc2ccccc12)NN1C(=O)CSC1=S	FGF22 binding 43.5
C[C@H]1CN([C@@H](C)CO)C(=O)c2cc(C3=CCCC3)cnc2O[C@@H]1CN(C)C(=O)NC1CCCC1	none (no result: Vif imaging)
Cc1nc(C)c(C(=O)Nc2cccc(F)c2)s1	none
CCN(CC)CCCNc1ccc2ncn3c4ccc(O)cc4c(=O)c1c23	F508del corr 19.9 (no result: Vif imaging)
C[C@@H]1CCCCO[C@H](CN(C)C(=O)NC2CCCCC2)[C@H](C)CN([C@@H](C)CO)C(=O)c2cc(NC(=O)CCC(F)(F)F)ccc2O1	none (no result: Vif imaging)
Cc1ccc(-c2ccc3c(c2)O[C@@H](CN(C)Cc2ccccn2)[C@H](C)CN([C@H](C)CO)S3(=O)=O)cc1	F508del corr 16 (no result: Vif imaging)
C[C@H](CO)N1C[C@H](C)[C@@H](CN(C)Cc2ccc(C(=O)O)cc2)Oc2ccc(NC(=O)Cc3cn(C)c4ccccc34)cc2CC1=O	none (no result: Vif imaging)
O=C(C[C@H]1CC[C@@H]2[C@H](COC[C@H](O)CN2Cc2nccs2)O1)NCc1ccccc1F	none (no result: Vif imaging)
CN(CCC#N)c1ccc(C=C(C#N)c2ccc(Br)cc2)cc1	FGF22 binding 44.2
CCn1nc(C)c(Br)c1-c1nc(-c2cccc(C)c2)no1	none (no result: FGF22 binding)
COc1cc(/C=N/NC(=O)c2ccc(O)cc2)ccc1Oc1ccc([N+](=O)[O-])cn1	FGF22 binding 44
COc1ccc(S(=O)(=O)Nc2ccc3c(c2)CC(=O)N([C@@H](C)CO)C[C@H](C)[C@@H](CN(C)Cc2ccc(Cl)c(Cl)c2)O3)cc1	none (no result: Vif imaging)
Cc1cccc(C)c1OCC(=O)NCc1ccccc1	none (no result: Vif imaging)
Cc1ccc(NS(=O)(=O)c2cc(NC(=O)c3ccc4c(c3)NC(=O)CS4)ccc2Cl)c(C)c1	FGF22 binding 43
CCCC#Cc1cnc2c(c1)C(=O)N([C@@H](C)CO)C[C@H](C)[C@H](CN(C)C(=O)Nc1ccccc1OC)O2	none (no result: Vif imaging)
Cc1ccc(CNS(=O)(=O)c2ccc([N+](=O)[O-])cc2)cc1	none
O=C(C[C@H]1CC[C@H]2[C@@H](COC[C@@H](O)CN2C(=O)Nc2cccc(Cl)c2)O1)NCC1CCCCC1	none (no result: Vif imaging)
O=C(O)CC(c1cccc(C(F)(F)F)c1)N1CCS(=O)(=O)CC1 (stereo not drawn)	none
O=C(C[C@@H]1CC[C@H](NC(=O)Nc2ccc3c(c2)OCO3)[C@@H](CO)O1)NCc1ccc2c(c1)OCO2	none (no result: Vif imaging)
